# Methyltransferases: Primary Screen for Target Class Profiling of Small Molecule Inhibitors of Methyltransferases; purified enzyme, MTase-Glo SAH luminescence; stronger effect = lower value; calls only at 40 µM; 25,000 compounds, 3.9% hits; AID 1745853, 2022; call rule not given here
#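 Each enzyme was assayed with SAM and its substrate. SAH formation detected by MTase-Glo luminescence; single-point 40 uM screen[…].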
# * = called active by the depositor; i = inactive; + = active, no number; ! = a repeat was not active. Shown is part of a subset that was picked to be rich in hits. % is set by controls: 0 for no effect and ±100 for the full control effect.
SMILES,Methyltransferases
COc1ccc(/C=C/C(=O)Nc2ccccc2C(=O)O)cc1OC,i
CC(C)CCn1c(=O)c2ccccc2n2c(SCc3cccc(F)c3)nnc12,i
CN1CCc2c(c3ccccc3n2Cc2ccc(C(=O)NO)cc2)C1,+!
CC(C)(O)C1CC=C(C(=O)OC[C@H]2O[C@@H](OC(=O)C3=CCC(C(C)(C)O)CC3)[C@H](O)[C@@H](O)[C@@H]2O)CC1 (some centres not stated),+
COc1cc2c(cc1CN1CCC3(CCCNC3)C1)OCCCO2 (configuration not stated),i
COc1ccc(OC)c(CNC(=O)c2cc3n(n2)CC(C)(C(=O)NC2CCCC2)N(C)C3=O)c1 (configuration not stated),i
CCCn1c(=O)c2ccc(C(=O)NC3CCCC3)cc2n2c(SCC(=O)Nc3cccc(C)c3)nnc12,i
COc1cc(OC)cc(C(=O)Nc2ccc(Cl)c(-c3nc4ccc(N(C)C)cc4[nH]3)c2)c1,+
Cc1ccc(C)c(N2C(=O)c3cc4occc4n3CC2(C)C(=O)NC2CCC(C)CC2)c1 (configuration not stated),i
C=Cc1ccc(Cn2nc3n(C)c(=O)c4ccc(C(=O)NC(C)CC)cc4n3c2=O)cc1 (configuration not stated),i
CC(=O)Nc1c2n(c3ccccc13)CC(C)(C(=O)NC1CCCC1)N(C1CCCC1)C2=O (configuration not stated),i
Cc1cc(C(=O)N2CCc3ncnc(N4CCOCC4)c3CC2)n(C)n1,i
C=C1C(=O)O[C@@H]2[C@H]1[C@H](O)C[C@]1(C)[C@@H](O)CC=C(C)[C@@H]21,i
NC(=O)COc1cccc(CN2CCN(c3ccc(F)cc3F)CC2)c1,i
O=C(O)Cn1nnc(-c2ccc(CN(CCCCOc3ccc(CN4CCCC4)cc3)CCc3ccccc3)cc2)n1,+
O=C(CCc1nnc2n(Cc3ccccc3Cl)c(=O)c3ccccc3n12)NCCN1CCOCC1,i
Cc1cccc(Cn2nc3n(CCc4ccccc4)c(=O)c4ccccc4n3c2=O)c1,i
CC1(C(=O)NC2CCCCCC2)Cn2c(cc3ccccc32)C(=O)N1Cc1cccnc1 (configuration not stated),i
O=C1CC(C(=O)Nc2cccc(Cl)c2)n2ncnc2N1 (configuration not stated),i
CCC(C)NC(=O)c1ccc2c(=O)n(CC(C)C)c3nn(Cc4ccccc4F)c(=O)n3c2c1 (configuration not stated),i
CCCn1c(=O)c2ccc(C(=O)NC(C)C)cc2n2c(SCC(=O)NC3CCCC3)nnc12,i
CC(=O)NCC(=O)N1C2CCC1c1cc(Nc3ncc(C(F)(F)F)c(NC4CCC4)n3)ccc12 (configuration not stated),+
CN1C(=O)c2cc(C(=O)NCCN3CCCC3)nn2CC1(C)C(=O)NCc1ccc(F)cc1 (configuration not stated),i
COc1ccc(OC)c(CNS(=O)(=O)c2cc3[nH]c(=O)[nH]c3cc2C)c1,i
CC(C)C(=O)O[C@@H]1[C@@H](O)[C@@H](O[C@H]2O[C@H](CO)[C@@H](O)[C@H](O)[C@H]2O)O[C@H](CO)[C@H]1O,i
SMILES,Methyltransferases
CC1(C(=O)NC2CCCCC2)Cn2nc(-c3cccs3)cc2C(=O)N1Cc1ccc(F)cc1 (configuration not stated),i
Cc1nc(N=Nc2cc(S(=O)(=O)O)c3cc([N+](=O)[O-])cc(S(=O)(=O)O)c3c2)c(COP(=O)(O)O)c(C=O)c1O,+
CN(CC(=O)Nc1cccc(F)c1)S(=O)(=O)c1ccc2[nH]c3c(c2c1)CCCC3,i
Nc1ccc(-c2nc3ccc(-c4nc5ccc(N)cc5[nH]4)cc3[nH]2)cc1,i
CN1CCN(C(=O)c2cc3n(n2)CC(C)(C(=O)NCc2ccccc2)N(C)C3=O)CC1 (configuration not stated),i
Cc1cccc(-c2nnn3c2nc(NCC2CCCO2)c2ccccc23)c1 (configuration not stated),i
COc1ccc2nc(NC(=O)Cn3c(=O)oc4cc(S(=O)(=O)NC(C)C)ccc43)sc2c1,i
CCCn1c(=O)c2ccc(C(=O)NC(C)C)cc2n2c(SCC(=O)Nc3ccc(C)cc3)nnc12,i
CN1CCCCC1CCNC(=O)c1ccc(N2CCOCC2)nc1 (configuration not stated),i
Cc1ccc(Cn2c(=O)c3ccccc3n3c(-c4ccc(F)cc4)nnc23)cc1,i
Fc1cccc(-c2nnn3c2nc(NCCc2ccccc2)c2ccccc23)c1,+
